In ChEMBL document CHEMBL3988442, “University of Dundee, Small-Polar-MMV Screening Library” (2021):
About 950 (1.4%) of roughly 69,000 compounds showed an effect of 50% or more. This is one part of a sample in which strong results are shown more often than they occur.

These compounds were tested on Mycobacterium tuberculosis (assay: Cornell M. t heat shock assay; note: in the data most compounds retested in dose-response had high values).
Assay type: functional, organism-based
Parameters: dose or concentration left out as unconfirmed

Structure (SMILES)	Percent Effect [%]
CCS(=O)(=O)N1CCC2(CCCN(Cc3ccc(F)c(F)c3)C2=O)C1 (stereo unspecified)	-4.443
CC(=O)NC1CCN(c2cc(C3CCNCC3)nc(C)n2)C1 (stereo unspecified)	-7.027
COc1cccc(CN2CC(O)CN(S(C)(=O)=O)CC2=O)c1OC (stereo unspecified)	29.18
Cc1ccc(-c2cc(C(=O)NCCC3=CCCCC3)[nH]n2)o1	46.03
Cc1cnc(CNC(=O)[C@@]23CCO[C@@H]2CCNC3)cn1.O=C(O)C(F)(F)F	23.9
O=C(NCC1CC1)[C@@H]1CCO[C@@H]2CCN(CCc3ccccc3)C[C@H]21.O=C(O)C(F)(F)F	-21.47
CCc1ccc(CN2C[C@H](OCC(=O)N(C)C)[C@H]3COC[C@H]32)o1.O=C(O)C(F)(F)F	13.05
CN1C(=O)CC(c2cnn(C)c2)C12CCN(C(=O)c1ccncc1)CC2.O=C(O)C(F)(F)F (stereo unspecified)	-21.56
O=C(O)C(F)(F)F.O=C1C[C@H]2[C@@H](CCN2C(=O)Cc2cccs2)N1Cc1cccnc1	-27.42
CN(Cc1ccco1)Cc1cncc2c1CCN(Cc1ccoc1)C2.Cl.Cl.Cl	-8.81
COCC(C)N1CCc2onc(-c3ccc(C(F)(F)F)cc3)c2C1 (stereo unspecified)	16.68
Cc1ccc(CNC2CCc3[nH]c(=O)ccc3C2)cc1C.O=C(O)C(F)(F)F (stereo unspecified)	-33.52
CNC(=O)CC1CCN(Cc2nc(-c3ccc(SC)cc3)oc2C)CC1	1.977
Cc1ccc(N2CCCC3(COCCN(c4ccccn4)C3)C2)nn1.O=C(O)C(F)(F)F (stereo unspecified)	-19.77
Cc1ccc(-c2nc(CN3CCOC(Cn4cccn4)C3)no2)cc1 (stereo unspecified)	60.58
CC(C)N1CCOCC2(CCCN(C(=O)CCc3cccnc3)C2)C1.O=C(O)C(F)(F)F (stereo unspecified)	-33.91
CS(=O)(=O)NCCn1ccc(-c2cccs2)n1	0.1994
COc1cccc2sc(N3CC(OC(C)=O)C3)nc12	4.303
Cc1ccc(O[C@@H]2C[C@H]3CN(Cc4nccn4C)CCN3C2)cc1.O=C(O)C(F)(F)F.O=C(O)C(F)(F)F	-24.79
CC(=O)N1N=C(c2ccncc2)OC1C(=O)N(C)CCc1ccccc1 (stereo unspecified)	106
Cc1cc(C[C@@H]2CCC[C@H]2NCc2cc(F)ccc2F)on1.O=C(O)CC(O)(CC(=O)O)C(=O)O	-16.01
CCC(CO)N(Cc1ccccn1)C(=O)c1ccc(=O)[nH]c1 (stereo unspecified)	1.592
NCC(c1ccc(Cl)cc1)N1CCc2sccc2C1 (stereo unspecified)	22.77

Structure (SMILES)	Percent Effect [%]
O=S(=O)(CCN1CCOC(Cn2cccn2)C1)c1ccccc1 (stereo unspecified)	6.109
O=C(CCC1CCCC1)N1CCC(c2ncc3c(n2)CCNC3)CC1	14.08
COCc1ccc(C(=O)N2CCC(c3cc4ncc(C)nc4[nH]3)C2)cc1 (stereo unspecified)	6.722
Cl.Fc1ccc(Cc2cnc(C3CCCN3)cn2)cc1 (stereo unspecified)	-27.64
Cl.NC(CC1CCCC1)c1ccccc1 (stereo unspecified)	-17.85
Cc1cc(N(C)Cc2cc(C)on2)n2nc(C)c(C)c2n1	82.43
Br.Cn1cc(CN2CCOC(c3cccc(-c4cncnc4)n3)C2)cn1 (stereo unspecified)	-10.8
CS(=O)(=O)N1CC[C@H]2OCC[C@@]2(C(=O)NCc2ccccn2)C1.O=C(O)C(F)(F)F	65.18
O=C1C(CS(=O)(=O)Nc2ccccc2)=NC(=O)n2cccc21	-27.85
O=C(O)C(F)(F)F.O=S(=O)(C1CC1)N1CCO[C@@H]2CC(COCc3cccnc3)C[C@H]21 (stereo partly specified)	22.38
O=c1cc(CN2CCCC2)nc2n1CCCN(CC1CC1)C2	59.59
CC(C)(C)c1cc(CN2C[C@@H]3CC[C@H](C2)N(Cc2ccccn2)C3)n[nH]1	82.46
CCCS(=O)(=O)NCCn1ccc(-c2cccs2)n1	-4.478
CNC(=O)C1CNCCN1C(=O)c1ccc(C(F)(F)F)nc1C.Cl (stereo unspecified)	13.87
Cc1cc(O)c(OCC(=O)/N=c2\[nH]c(C)c(C)s2)cn1	14.69
Cc1nc(CN2CCOC(Cn3cccn3)C2)no1 (stereo unspecified)	-15.93
Cn1cnc(S(=O)(=O)N2C[C@@H]3CC[C@H](C2)N(Cc2ccccn2)C3)c1	7.06
Fc1ccc(CN2CCO[C@H]3[C@H](OCc4ccncc4)CC[C@@H]32)cc1.O=C(O)C(F)(F)F.O=C(O)C(F)(F)F	22.03
Cl.Cl.c1ccc(OC[C@@H]2CCC[C@@]23CNCCO3)nc1	-6.285
CNc1cc(CCNS(=O)(=O)c2ccccc2)nc(-c2ccccn2)n1	99.14
Cc1ccc(CN2CCC3(C2)C(=O)N(CC(C)C)c2ccccc23)s1 (stereo unspecified)	104.8
COCC1c2c(cnn2C)CCN1C(=O)c1cc(C)on1.O=C(O)C(F)(F)F (stereo unspecified)	28.69
O=C([C@H]1C[C@@H]2CN(c3ncc(F)cn3)C[C@H]1O2)N1CCOCC1	19.91
